Data as given in PubChem BioAssay AID686952 (The Scripps Research Institute Molecular Screening Center, 2013).
In all, about 3,200 compounds went through this assay and about 2,600 (81%) were called active. The set was probably picked from earlier hits. These entries were drawn from the full list. A number with no mark means an inactive call.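 How the source made its calls: active means activation above the all-compound mean plus 3 SD, ignoring values outside control-based bounds (cut at about 4.8% in these data); inactive means the rest.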

Assay: EDANS-DABCYL substrate optical interference, artefact control for kallikrein-7 zymogen activator project, biochemical, fluorescence intensity, high throughput (AID 686952);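 further: value is the 4 h activation minus the activation read at time zero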
Conditions: no enzyme, 4 h, at 7 µM, hits give high values, solvent 0%, active enzyme control 100%

Compound | activation
CCc1ccc(-c2cc(C(=O)NCc3ccco3)c3ccccc3n2)s1 | 73.9% (active)
O=c1oc2c(CN3CCCCC3)c(O)ccc2c2c1CCCCC2 | 68.6% (active)
CCS(=O)(=O)Nc1cc(C(=O)OC)ccc1C(=O)OC | 8.19% (active)
Cc1cccc(C)c1NC(=O)C(c1ccccc1)N1CC(=O)Nc2ccccc21 (stereo not given) | 24.8% (active)
CCCN(CC(=O)NC(=O)NC1CCCCC1)CC(=O)Nc1cc(Cl)ccc1Cl | 4.93% (active)
CCCc1cc(=O)oc2c(C)c(O)c(CN3CCCCC3)cc12 | 68.1% (active)
Cc1ccc2nc3c(cc(C(=O)NCCc4ccccc4)c(=N)n3CC3CCCO3)c(=O)n2c1 (stereo not given) | -37.3%
CCOc1ccc(N2C(=O)CC(N(O)c3ccccc3)C2=O)cc1 (stereo not given) | 188% (active)
CN(C(=O)c1ccccn1)c1nnc(-c2ccccn2)s1 | 85.1% (active)
Cc1cc(=O)oc2c3c(cc(OCC(=O)N[C@H](C(=O)O)c4ccccc4)c12)OC(C)(C)CC3 | 49.3% (active)
Cc1c(C)c2c(OCC(=O)NCCCO)cc3c(c2oc1=O)CCC(C)(C)O3 | 55.7% (active)
CCN(CC)CCCC(C)n1c2nc(=O)[nH]c(=O)c-2nc2cc(Cl)ccc21 (stereo not given) | 69.7% (active)
CC1(C)Oc2ccc3ccc(=O)oc3c2/C(=N/O)C1=O | 84.6% (active)
CCOC(OCC)c1ccc(/C=C\c2nccc(N)n2)cc1 | -13.8%
CCCCc1cc(=O)oc2cc(C)cc(OCc3nn[nH]n3)c12 | 29.5% (active)
COCc1cc(=O)oc2cc(NS(=O)(=O)c3ccc(C)cc3)ccc12 | 70.4% (active)
COc1ccc(C2=CC(c3cccc(OC)c3)n3nnnc3N2)cc1 (stereo not given) | -27.9%
Cc1cc(C)c2c(n1)nn1c(-n3ccnc3)cc(C)nc21 | 44.4% (active)
Cc1cccn2c(=O)c3cc(C(=O)NCCN4CCOCC4)c(=N)n(Cc4cccnc4)c3nc12 | 18.1% (active)
CCN(CC(=O)Nc1c(F)cccc1F)C(=O)c1ccc(-c2ccc(C(C)=O)cc2)o1 | -16.2%
CCOC(=O)c1[nH]c2ccc(OC)cc2c1NC(=O)CCN1CCN(Cc2ccccc2)CC1 | -3.59%
COCC(=O)Nc1nnc(COc2ccccc2)s1 | 1.67%

Compound | activation
COc1ccc2nc(-c3ccccn3)ccc2c1 | 4.08% (active)
Cc1cc(C)c(C#N)c(SCC(=O)NN2CC(=O)N(c3ccccc3F)CC2=O)n1 | 58.1% (active)
CN1CCCc2cc(C#N)c(=O)[nH]c21 | 38.1% (active)
CCC1=C(C(=O)OC)C(c2cc(OC)ccc2OC)C(C#N)=C(N)O1 (stereo not given) | 32.6% (active)
CN(C)Cc1c(O)ccc2c(=O)c(-c3ccccc3Cl)coc12 | 83.7% (active)
COC(=O)c1c(C)c(C)nc(N)c1C#N | 63.7% (active)
CCCCN(CCCC)CC(O)Cn1c2ccccc2c(=O)c2ccccc21 (stereo not given) | 16.2% (active)
CC(=O)NN1C(=O)c2ccccc2NC1c1ccccc1 (stereo not given) | 35.4% (active)
Cc1cc(N2CCOCC2)nc2ccc(NC(=S)N3CCN(Cc4ccccc4)CC3)cc12 | 12.7% (active)
COc1cc(C(=O)N2C(=O)c3cccc(N)c3C2=O)cc(OC)c1OC | 122% (active)
O=C(O)c1cccnc1Sc1ncnc2sc3c(c12)CCC3 | 15.9% (active)
COC(=O)Cc1cc(=O)oc2c(C)c(O)ccc12 | 76.7% (active)
CN(C(=O)COc1ccccc1)c1nnc(-c2ccncc2)s1 | 107% (active)
CC(=O)N1CCN(C(=O)c2cc(-c3ccc(C)o3)nc3ccccc23)CC1 | 66.4% (active)
COCC(C)OC(=O)c1c(N)n(CCCN2CCOCC2)c2nc3ccccc3nc12 (stereo not given) | 19% (active)
O=C(Nc1nncs1)c1ccccc1NS(=O)(=O)c1cccs1 | 38.3% (active)
Cc1coc2c1c(C)cc1oc(=O)c(CC(=O)NCC(=O)N[C@H](C(=O)O)C(C)C)c(C)c12 | 34.8% (active)
O=C(/C=C/c1ccc2c(c1)OCCO2)c1ccc(O)cc1 | 3.03%
O=C(O)c1ccc2c(c1)C(=O)N(c1ccc(/C=C/C(=O)c3ccccc3)cc1)C2=O | 722% (active)
CCNC(=S)Nc1ccc2c(c1)c(=O)n(C)n2Cc1ccc(Cl)cc1 | -1.33%
CCN1CCc2c(C#N)c(NCc3ccccc3)nc(NCCO)c2C1 | 28.7% (active)
COc1cccc2sc3cc(NCC[C@@H]4CCCN4C)ccc3c(=O)c12 | 38.3% (active)

Compound | activation
Cc1nc2ccccc2cc1O | 4.33% (active)
c1ccc(-c2cn3cccnc3n2)cc1 | 72.3% (active)
CNc1cncc(-c2ccc(NS(C)(=O)=O)cc2)n1 | 46.5% (active)
COc1ccc(-c2cc(C(=O)n3cnc4ccccc43)c3ccccc3n2)cc1 | 53.3% (active)
NC(N)=Nc1nc(-c2ccccc2)c2cc(Cl)ccc2n1 | -2.58%
CC(C)(C)OC(=O)c1c(N)n(CCCN2CCCC2=O)c2nc3ccccc3nc12 | 80.7% (active)
CC1(C)CC(=O)c2cc(OCC(=O)NCC3CCCO3)ccc2O1 (stereo not given) | 57.9% (active)
CC(C)(C)Nc1c(-c2cccs2)nc2ccccn12 | -64.5%
Cc1ccc(-c2nn(-c3ccccc3)cc2/C=C/C(=O)Nc2cccc(S(N)(=O)=O)c2)cc1 | 251% (active)
CCCn1c(=NC(C)=O)c(C(=O)OCC)cc2c(=O)n3ccccc3nc21 | 32.4% (active)
CCC(c1nnnn1Cc1ccco1)N(CCc1ccccc1)Cc1cc2ccc(OC)cc2[nH]c1=O (stereo not given) | 1.63%
Cc1cc(S(=O)(=O)c2cc3ccc(O)c(C)c3oc2=O)ccc1F | 63.2% (active)
CC(=O)Nc1nc(C)c(-c2csc(Nc3ccc(S(N)(=O)=O)cc3)n2)s1 | 46.5% (active)
CCOC(=O)C1=C(O)/C(=C/c2ccc(OCC(=O)Nc3ccc(C)cc3)cc2)N=C1C | 3.03%
COc1c(N2CCN(C(=S)Nc3ccccc3F)C(C)C2)c(F)cc2c(=O)c(C(=O)O)cn(C3CC3)c12 (stereo not given) | -26%
COc1ccc2c(c1)CCc1cn3ncc(C#N)c3nc1-2 | -65.2%
COCCCn1c(-c2cccs2)nc2nc3ccccc3nc21 | 24.8% (active)
C=CCn1c(N)c(S(=O)(=O)c2cccs2)c2nc3ccccc3nc21 | -4.5%
Cc1nc2ccc(N)nc2nc1C | 59.7% (active)
CCCCCC(=O)Nc1ccc(-c2cn3cccnc3n2)cc1 | 28.5% (active)
N#Cc1nc(-c2cccc3ccccc23)oc1N | 76.5% (active)
